Several values for one entry are separate records, joined by “and”; a condition that tells them apart may be missing. Identical values can stand only once. Records with an inconclusive call do not appear. Activity calls are given as the source filed them. The call rests on the fitted dose curve; in most records, active means well fitted inhibition curve with a large enough effect in the signal ratio in the repeat runs; inconclusive means weak or mixed curves, or effect the other way; inactive means flat fitted curve, though single readings scatter; the % refers to the signal ratio.
test: qHTS assay for small molecule disruptors of the mitochondrial membrane potential (AID 720635); details: HepG2 mitochondrial membrane potential, Mito-MPS dye ratio; series mostly up to 83.2 µM
Source text: U.S. Tox21 Program National Center for Advancing Translational Sciences [NCATS] NIH Chemical Genomics Center [NCGC] U.S. Environmental Protection Agency [EPA] National Institutes of Environmental Health Sciences [NIEHS] National Toxicology Program [NTP] U.S. Food and Drug Administration [FDA] Tox21 Assay Overview: Mitochondrial membrane potential (MMP), one of the parameters for mitochondrial function, is generated by mitochondrial electron transport chain that creates an electrochemical gradient by a series of redox reactions. This gradient drives the synthesis of ATP, a crucial molecule for various cellular processes. Measuring MMP in living cells is commonly used to assess the effect of chemicals on mitochondrial function. […] The dye accumulates in the mitochondria of healthy cells as aggregates, with red fluorescence. The mitochondrial potential collapses and the dye can no longer accumulate in the mitochondria and remains in the cytoplasm in monomers, with green fluorescence.
Tox21 Assay Protocol Summary: 2,000 HepG2 cells in 5 uL/well were dispensed into black, clear-bottom 1536-well plates using a Multidrop Combi (Thermo Scientific) dispenser. The assay plates were incubated overnight at 37C to allow cells to attach to the wells, followed by the transfer of 23 nL compound or DMSO vehicle by a pin tool (Kalypsys). The plates were incubated for 1 hr at 37C and 5% CO2, followed by the addition of 5 uL of 2X Mito-MPS dye (BD Biosciences) into each well using Flying Reagent Dispenser (Aurora Discovery) and then following 30 min incubation at 37C. Fluorescence intensity (490nm excitation and 535nm emission for monomers; and 540nm excitation and 590nm emissions for aggregates) was measured using an Envision plate reader.
Potency means the concentration at half of the fitted maximal effect.

| SMILES | Potency |
| --- | --- |
| NC(=O)c1nc(-c2cccc(-c3cc(F)ccc3OCC(F)(F)C(F)(F)F)c2)n[nH]1 | 9.69 µM (active) |
| C=C[C@](C)(O)CC[C@@H]1[C@@]2(C)CCCC(C)(C)[C@@H]2CC[C@@]1(C)O | 43.3 µM (active) |
| CC(C)(C)CC(C)(C)c1ccccc1O | 2.18 µM (active) |
| C=C1C(C)(C)[C@@]2(Cl)C(Cl)[C@]1(Cl)C(Cl)(Cl)C2(Cl)Cl (stereo not given in full) | 12 µM (active) |
| Cc1occc1SSc1ccoc1C | inactive |
| Nc1cc(Cl)c([N+](=O)[O-])cc1O | 19.2 µM (active) |
| CCN=C1C=CC(=C(c2ccc(N(CC)CC)cc2)c2ccc(N(CC)CC)cc2)c2ccccc21 | 0.0076 µM (active) |
| O=C1OC(OC(=O)c2cccnc2Nc2cccc(C(F)(F)F)c2)c2ccccc21 (stereo not given) | 24.8 µM (active) |
| C[n+]1c2cc(N)ccc2cc2ccc(N)cc21 (tested in a mixture with another compound) | 0.668 µM (active) |
| CC(=O)Oc1ccc(C2(c3ccc(OC(C)=O)cc3)Oc3ccccc3NC2=O)cc1 | 23.7 µM (active) |
| CCN(CC)c1ccc(N)cc1 | 49.9 µM (active) |
| CNC(=O)c1cc(Oc2ccc(NC(=O)Nc3ccc(Cl)c(C(F)(F)F)c3)cc2)ccn1 | 0.88 µM (active) |
| Cc1cn[nH]c1 | inactive |
| CCCCCCCCCCCC(=O)N(CC)CC | inactive |
| CCCCCCCCCCCCCC[n+]1ccccc1 | 21.7 µM (active) |
| CCN1CCN(c2cc(-c3ccc(F)cc3)c3c(n2)CCCCCC3)CC1 | inactive |
| CN1[C@@H]2CC[C@H]1CC(OC(=O)C(CO)c1ccccc1)C2 (stereo not given in full) | inactive |
| C=CC(=O)OCCOCC(CC)(COCCOC(=O)C=C)COCCOC(=O)C=C | inactive |
| [O]=[Zr] | inactive |
| CC(NCCC(c1ccccc1)c1ccccc1)c1ccccc1 (stereo not given) | 8.8 µM (active) |

| SMILES | Potency |
| --- | --- |
| Cc1cc(Nc2ccc(O)cc2)ccc1N | 6.82 µM (active) |
| CC(C)N=C(N)/N=C(\N)Nc1ccc(Cl)cc1 | inactive |
| CCOC(=O)N1CCC(=C2c3ccc(Cl)cc3CCc3cccnc32)CC1 | 29.8 µM (active) and 54.5 µM (active) |
| Oc1ccc(-c2ccc(O)cc2)cc1 | 43.5 µM (active) |
| Clc1ccc(C(Cn2ccnc2)OCc2c(Cl)cccc2Cl)c(Cl)c1 (stereo not given) | inactive |
| O=C(O)CCn1c2c(c3ccccc31)C[C@H](NS(=O)(=O)c1ccc(F)cc1)CC2 | inactive |
| C=CCCCCCCC=C | inactive |
| COC(=O)CC(C)CCC=C(C)C (stereo not given) | inactive |
| CC(C)=C1CC[C@@H](C)CC1=O | inactive |
| N#CSCSc1nc2ccccc2s1 | 30.6 µM (active) |
| O=C(O)CCCCCCC(=O)O | inactive |
| CC(C)c1cccc(C(C)C)c1N1C(=O)c2ccc(O)cc2C1=O | 1.22 µM (active) |
| C1CC(COCC2CO2)CCC1COCC1CO1 (stereo not given) | inactive |
| NC1(c2ccc(-c3nc4ccn5c(=O)[nH]nc5c4cc3-c3ccccc3)cc2)CCC1 | 13.3 µM (active) |
| c1ccc(Nc2cccc3ccccc23)cc1 | 43.8 µM (active) and 43.3 µM (active) |
| NCCCC(O)(P(=O)(O)O)P(=O)(O)O | inactive |
| Cc1oc(-c2ccccc2)nc1CCOc1ccc(C[C@H](Nc2ccccc2C(=O)c2ccccc2)C(=O)O)cc1 | 61.1 µM (active) |
| C[C@]12CC[C@H]3C(=CCc4cc(O)ccc43)[C@@H]1CCC2=O | 19.3 µM (active) |
| CCCCCCOc1cc(C)c(O)c(C)c1C | 5.51 µM (active) |
| COCC(=O)O[C@]1(CCN(C)CCCc2nc3ccccc3[nH]2)CCc2cc(F)ccc2[C@@H]1C(C)C | 3.35 µM (active) |
